In all, about 65,000 compounds went through this assay and about 2,100 (3.2%) showed an effect of 50% or more. The median lay at about -52%. This excerpt belongs to a sample that is enriched for strong results.

This assay deals with Plasmodium falciparum. Description: Screen against P. falciparum Asexual Blood Stage (ABS), at 5uM. It counts as functional, Dd2. Particulars: tested at 5 uM.
As to `Cc1cc(N2CCC(NCCOc3ccccc3)CC2)nc(C)n1`, the INHIBITION is listed as 75.1%. In the case of `CN1CCCC2(CCN(C(=O)c3ccncc3)C2)C1` (stereo not drawn) it was -62%; in that of `CC(NC1CCCC1)c1ccccc1-n1cccn1` (stereo not drawn), 81%; in that of `COCCO[C@H]1COCCN(C2CCN(C)CC2)C1`, -110%.

Take `Cn1cc(CN2CCCC(CCc3ccc(F)cc3)C2)cn1` (stereo not drawn): the INHIBITION came out at 74.7%.

On to `O=C1Nc2ccccc2C12CCN(Cc1cccs1)CC2`, for which the INHIBITION was -14.5%. Consider `O=C(NC1CC1)C1CCN(c2cccc(C(F)(F)F)n2)CC1`, for which the INHIBITION was determined as 79.4%. Regarding `CCC(O)CN1CCN(C(=O)Cc2ccccc2Cl)CC1` (stereo not drawn), the INHIBITION was -113%. The result for `COc1cccc(CNCc2ccc(F)c(Cl)c2)c1O` reads 80%. In the case of `c1cncc(N2CCOCC3(CN(Cc4cccs4)CCO3)C2)c1` (stereo not drawn) it was -41%; in that of `Cc1cccc(CN2CC[C@@H]3[C@@H]2CCN3C(=O)c2cnoc2C)n1`, -26.9%. In the case of `Cc1cc(CNC(=O)CCc2ccc(S(N)(=O)=O)cc2)no1` it was -28.2%.

As to `Fc1ccccc1CN1CCCC2(CCN(c3ncccn3)C2)C1` (stereo not drawn), the INHIBITION is given as -15.8%. The result for `O=C(Cc1cccs1)N1C[C@@H]2OCCN(CC3CCCC3)[C@@H]2C1` reads -96.4%; that for `COCCN1CCCC12CCCN(c1ncccn1)C2` (stereo not drawn), -47.3%; that for `CC(C)Cc1ncc2c(n1)CN(C(=O)c1ccc(CN3CCCC3)o1)C2`, 70.3%. In the case of `NC1CCc2nc(-c3cccnc3)nc(Nc3ccc(F)cc3)c2C1` (stereo not drawn) it was 87.1%; in that of `COc1cc(CNC(C)Cn2cccn2)cc(Cl)c1OC` (stereo not drawn), -35.2%; in that of `Cc1sc2nc(CCN)nc(N3CC(N4CCCCC4)C3)c2c1C`, 81.6%. The result for `c1cc(CN2C[C@@H]3OCCN(CC4CCCO4)[C@@H]3C2)ccn1` (stereo partly drawn) reads -111%; that for `CNC(=O)CN1CCOCC2(CCCN(Cc3cccnc3)C2)C1` (stereo not drawn), -8.58%.

For `CS(=O)(=O)N1CCC(Nc2ccc(C#N)c(C(F)(F)F)c2)CC1`, the INHIBITION was -14.2%.

As for `CCC(NCc1cccc(Cl)c1)c1ccccc1OCC(=O)NC` (stereo not drawn), the INHIBITION was 82.8%. The result for `c1ccc(Oc2nccc3occc23)c(CN2CCCCC2)c1` reads 72.9%; that for `CC(C)(C)c1nccc(C2(c3ccccc3Cl)CCNCC2)n1`, 76.1%. For the compound `Cc1cc(CN2CC[C@H]3C[C@H](c4nc(C5CC5)cs4)O[C@@H]3C2)no1`, the INHIBITION is -15.2%. The result for `CN1CCN(c2ncccn2)CC12CCC(=O)N(CC1CC1)CC2` (stereo not drawn) reads -74.4%; that for `OC(CNC1CCSCC1)c1cccc(OCc2ccccc2)c1` (stereo not drawn), 74.4%; that for `O=C1CSC(c2ccncc2)c2c(n(C3CCOCC3)[nH]c2=O)N1` (stereo not drawn), -84.2%. As for `O=C(COc1ccc(Cl)cc1Cl)N1CCCSCC1CN1CCOCC1` (stereo not drawn), the INHIBITION was determined as -30%. The result for `CN1CCC(NCC(O)c2cccc(OCc3ccccc3)c2)CC1` (stereo not drawn) reads 90.7%; that for `Cc1cccc(CN2CCC[C@@H]3CN(C(=O)c4ccco4)C[C@@H]32)n1`, -73.5%; that for `CN1C(=O)CCC12CCCN(Cc1nccs1)C2` (stereo not drawn), -74.2%. In the case of `COCCN1CCO[C@@H]2CN(S(=O)(=O)c3cccnc3)C[C@@H]2C1` it was -76.3%. Take `CCOc1ccc(Cl)cc1C1CCCN1` (stereo not drawn): the INHIBITION was 87.7%. In the case of `O=C1[C@H]2CN(Cc3ccco3)C[C@H]2CN1c1cncnc1` it was -54.3%; in that of `O=C(CC1CCCC1)NCCNCc1cccc2c1OCCO2`, 71.6%; in that of `c1ccc(CO[C@@H]2CO[C@@]3(CCN(Cc4ccccn4)C3)C2)nc1`, -34.3%. On to `COc1cccc([C@@H]2CCN(Cc3ccc4ccccc4n3)C[C@H]2O)c1`, for which the INHIBITION is -17.2%. `CNC(=O)CN1CCOCC12CCN(Cc1ccncc1)CC2`: the INHIBITION is -20.5%. With `Cc1ccc2nc(C)cc(C(=O)N[C@H]3COC[C@@H]3N3CCOCC3)c2c1`, the INHIBITION is recorded as -169%. The result for `Cc1cccnc1CC(C)NC1CCSCC1` (stereo not drawn) reads 23.6%; that for `Cc1cc(C)cc(CN2C[C@H]3COC[C@H](N4CCN(C)CC4)[C@H]3C2)c1`, 94.1%; that for `O=C(N[C@H]1CN[C@H]2CCCO[C@H]21)c1cccnc1`, -13.5%. The result for `CCC(=O)NCC(c1ccc(SC)cc1)N1CCc2sccc2C1` (stereo not drawn) reads 77.1%. In the case of `CC(=O)N1CCC2(CN(CC3CCCC3)C2)C1` it was -99.3%.

Turning to `CN(C)[C@@H]1CN(C(=O)Cc2ccsc2)[C@@H]2CCCO[C@H]12`, the INHIBITION came to 32.7%. In the case of `Cc1cc2n(n1)CC(CNC1CCN(Cc3ccccc3C)CC1)CN2` (stereo not drawn) it was 71%. The result for `CC1(c2ccccc2)CCCN(Cc2cncn2C2CCCC2)C1` (stereo not drawn) reads 91%; that for `Clc1cccc(CNC2CCN(CCc3ccncc3)CC2)c1`, 92.3%. With `COc1cc(C)c(CN2CCC3(CC2)[C@H](O)C[C@@H]3OCCN)cc1C`, the INHIBITION was 77.2%. In the case of `COCCn1cc(NC(=O)NC(C)Cc2c(F)cccc2F)cn1` (stereo not drawn) it was -151%.

For `CC1CN(C)CCN1C(=O)COc1cccc(Oc2ccccn2)c1` (stereo not drawn), the INHIBITION was -65.8%. In the case of `Cc1cn2c(n1)C(CNCC1=Cc3cc(Cl)ccc3OC1)CCC2` (stereo not drawn) it was 88.2%; in that of `CCC(O)CN1CCN(C(=O)Cc2cc(Cl)ccc2OC)CC1` (stereo not drawn), -17.7%.

Regarding `CCN1C[C@@H]2CN(Cc3cccs3)C[C@@H]2C1=O`, the INHIBITION was 37.6%. Regarding `O=c1cc(CN2CC[C@@H]3CC[C@H](C2)N3)c2cccc3c2n1CCC3`, the INHIBITION stood at -41.1%. In the case of `CCC/C=C/c1ccc(CN2CCN(C)CC2)cn1` it was 0.24%; in that of `COCCN1CCC2(C1)CN(c1ncc(F)cn1)C2`, -81.1%; in that of `Cc1cccc(CN2CC[C@H]3OCC[C@@]3(C(=O)N3CCCO3)C2)n1`, -77.9%. In the case of `CCCN1CCC2(Cc3ccccc3NC2=O)C1` (stereo not drawn), the INHIBITION was determined as -3.59%. Turning to `Cc1nocc1C(=O)N1CCOC2(COCCN(C(C)C)C2)C1` (stereo not drawn), the INHIBITION is -62.3%. The result for `CNC(=O)CCN(C)CC1(c2ccc(Br)cc2)CC1` reads 87.3%; that for `O=C(Cc1cnc(-c2c(Cl)cccc2Cl)s1)N1CCC2(CC1)OCCO2`, -87.1%; that for `CCC(O)CN1CCN(C(=O)Cc2nc(-c3ccco3)oc2C)CC1` (stereo not drawn), -62.9%. In the case of `Cn1ccnc1CN1CCC2(CC(=O)N(c3ccccn3)C2)C1` (stereo not drawn) it was -145%; in that of `Cc1ccc(N2CCO[C@H]3CN(Cc4ccc(F)cc4)C[C@H]32)nn1`, -3.71%; in that of `Cc1ncsc1CN1C[C@@H]2CN(Cc3cccnc3)CCO[C@@H]2C1`, -49.8%.

With `CCCn1ncc(CN2CCCC(C(=O)c3ccc(SC)cc3)C2)c1C` (stereo not drawn), the INHIBITION was found to be 65.8%. With `COCCCN1CCCCC12CC(=O)N(Cc1ccccn1)C2` (stereo not drawn), the INHIBITION is on record as -98.8%.

Consider `Cc1cc(S(=O)(=O)NCC2CNCCOC2)c(C)cc1Cl` (stereo not drawn), for which the INHIBITION was determined as 75.4%. In the case of `O=C(CC1CC1)N[C@@H]1CN(Cc2ccncc2)C[C@@H]2CCCO[C@@H]21` it was -86.8%; in that of `COCc1cn(C[C@H]2CC3CCN2C[C@@H]3C(=O)Nc2ccccc2)nn1` (stereo partly drawn), -106%.

Regarding `CCN(CC1CCCN(CCc2cccc(OC)c2)C1)C(=O)CN(C)C` (stereo not drawn), the INHIBITION is given as 83.3%. The result for `OCCN1CCC(c2cncc(-c3cccc(Cl)c3)n2)CC1` reads 71.1%; that for `CCOCc1nc2c(c(N3CCN4CCCC4C3)n1)CCNCC2` (stereo not drawn), -33.2%; that for `CC(=O)c1cn(CC(=O)N2CCC3(CC2)OCCO3)c2ccccc12`, -61.4%. The result for `Cc1cccc(CN2CCOCC3(CCN(C4CCOCC4)C3)C2)c1` (stereo not drawn) reads 78.6%; that for `CC(C)(C)c1cc(=O)[nH]c(C2(N)CCCCC2)n1`, -114%. With `O=C(c1ccc(C2CCCN2)s1)N1CCN2CCC1CC2` (stereo not drawn), the INHIBITION is listed as -75.7%.

Regarding `COc1ccc(CC(=O)N2CCC[C@@H](N)[C@@H]2c2ccccc2F)cc1`, the INHIBITION was 80.9%. Regarding `CN(C)CCN1CCN(Cc2nccs2)Cc2cccnc21`, the INHIBITION is on record as 5.69%. For `COC(=O)c1cc(OCC2CCC2)cc(C(=O)N[C@@H]2CNCC[C@H]2O)c1`, the INHIBITION is reported as 90.1%. As for `COc1ccc(CNCc2ccnc(N3CCCC3)c2)c(OC)c1`, the INHIBITION amounted to 73.6%. In the case of `Cc1cc(CN2CCC(CNS(=O)(=O)c3ccc(Br)s3)CC2)c(C)o1` it was 91.6%; in that of `CC(C)(NCc1cccc(O)c1)c1ccc2c(c1)OCO2`, 88.9%.

With `COc1cnc(N2CC(N3CCOCC3)C2)nc1-c1ccnn1C`, the INHIBITION is reported as 75.3%. In the case of `COCC1COCCC12CCN(C(=O)Cc1cccc(OC)c1)CC2` (stereo not drawn) it was -3.52%; in that of `CCOCCN1CCO[C@H]2[C@H](OCc3ccccn3)CC[C@@H]21`, -65.4%; in that of `O=C(N1CCCO1)[C@]12COC[C@H]1CN(Cc1cccnc1)C2`, -58.8%.

Consider `CO[C@@H]1CC[C@H]2[C@H]1OCCN2CC1CCOCC1`, for which the INHIBITION is given as -21.2%. For the compound `CN(C)C[C@]12COC[C@H]1CN(Cc1ccccn1)C2`, the INHIBITION is given as -39.8%.

Consider `CCO[C@H]1CN(CC2CC2)[C@@H]2CCCO[C@H]12`, for which the INHIBITION is -82.9%. The result for `CCOc1ccc(CN2CCCC(c3cc4ncccc4[nH]3)C2)cc1` (stereo not drawn) reads 85%. In the case of `c1ccc(N2CCCC3(CCN(Cc4cccs4)C3)C2)nc1` (stereo not drawn) it was 73.4%; in that of `O=C(c1cn(Cc2ccccc2)c2ncccc12)N1CCCCC1`, -11.9%; in that of `Cc1ccc(C(CCNCCCN(C)C)C2CCOC(C)(C)C2)cc1` (stereo not drawn), 83.6%.

For the compound `COc1cccc(C2=CCN(CCN3CCOC3=O)CC2)c1`, the INHIBITION is reported as -8.54%.

Turning to `CC(C)Nc1ccc2nc(C3CCNCC3)nn2c1`, the INHIBITION was -54.1%. On to `O=C(C1CC1)N1CCC2(CC1)CNCCO2`, for which the INHIBITION is recorded as -34.5%.

As to `COc1cc(CNCC(O)c2ccc(C)cc2)cc2c1OCO2` (stereo not drawn), the INHIBITION is listed as 74%. With `Cn1cc(CN2CC[C@H]3[C@H]2CC(=O)N3Cc2ccncc2)cn1`, the INHIBITION is reported as -2.65%.

Regarding `CC[C@@H]1N(Cc2cccnc2)CCC[C@]12CCC(=O)N2C`, the INHIBITION is -25.2%. In the case of `CC(NCC1CCN(CCO)CC1)c1ccc(F)c(Cl)c1` (stereo not drawn) it was 84.1%; in that of `O=C1CO[C@@H]2CN(Cc3ccsc3)C[C@H]2N1Cc1ccncc1`, -56.6%; in that of `Cc1ccccc1C1(C(=O)NCCN2CCC(C)CC2)CCOCC1`, 85.3%. In the case of `Cc1noc(C)c1CN1C[C@H](OCC(=O)N(C)C)[C@H]2COC[C@H]21` it was -85.8%; in that of `Fc1ccc(Sc2ccccc2CNC2=NCCN2)cc1`, 80.4%.

Source of the values: ChEMBL document CHEMBL4513216, “Probing the Open Global Health Chemical Diversity Library for Multistage-Active Starting Points for Next-Generation Antimalarials” (ACS Infect Dis, 2020).
